Results on 22 compounds are retold here after PubChem BioAssay AID434970 (Sanford-Burnham Center for Chemical Genomics, 2010).

Molecules are shown by their SMILES. Out of some 11,000 compounds screened, about 310 (2.8%) were called active. The sample holds actives, similar compounds and a random draw of the others, so the mix is not that of the screen. Cut-off read from the data, not from the text of the source: active = activity change below about -85%; inactive = the rest.

This assay relates to intestinal alkaline phosphatase [Mus musculus]. Kind of assay: activators of mouse IAP, confirmation, biochemical, luminescence, single concentration (AID 434970). To be noted: purified mouse IAP, CDP-Star luminescence, 30 min, at 10 µM; activation factor: measured here: IAP activation factor, stronger effect = higher value; activity change, negative = activation: stronger effect = lower value.
Turning to `COC(=O)c1ccc(NC(=S)NC2CC3CCC2C3)cc1` (centres undefined), the activation factor stood at 1.56 and the activity change, negative = activation was -56% (inactive).

In the case of `COc1cc(C2Nc3cc(Cl)c(S(N)(=O)=O)cc3S(=O)(=O)N2)ccc1OCc1ccccc1` (centres undefined), the activation factor was 0.84 and the activity change, negative = activation was 16% (inactive).

With `COc1ccc2[nH]c3c(c2c1)CCN1C(=O)C(CC(=O)NC/C=C(\C)CCC=C(C)C)C[C@H](C(=O)N(C(C)C)C(C)C)[C@@]31C` (some centres undefined), the activation factor is 2 and the activity change, negative = activation was -100% (active).

With `CCCCOc1ccc(NC2=NC3(CCCCC3)N=C(N)N2)cc1`, the activation factor is 5.53 and the activity change, negative = activation was -453% (active).

Consider `C=CCn1c(C)cc(C(=O)COC(=O)COc2ccccc2C#N)c1C`, for which the activation factor stood at 0.919 and the activity change, negative = activation was 8.05% (inactive).

For `CC1=C(C(N)=O)C(c2cccnc2)n2nc(-c3cccc(Cl)c3)nc2N1` (centres undefined), the activation factor turned out to be 0.96 and the activity change, negative = activation is 4% (inactive).

On to `CNC(=O)CCC(=O)Nc1ccc(C(=O)OC)cc1`, for which the activation factor was 0.98 and the activity change, negative = activation was 2.05% (inactive).

Take `C=C(C)c1cccc(C(C)(C)NC(=O)NCC2COCCO2)c1` (centres undefined): the activation factor worked out at 1.09 and the activity change, negative = activation was -9.1% (inactive).

On to `COC(=O)C[C@H](NC(=O)Cn1cnc2c(NCc3ccccc3)ncnc21)C(=O)OC`, for which the activation factor came out at 0.97 and the activity change, negative = activation is 2.95% (inactive).

For `Cn1c(-c2ccc(F)cc2)cnc1NCc1cccc(F)c1`, the activation factor turned out to be 0.905 and the activity change, negative = activation is 9.55% (inactive).

For `Cc1nn(C)cc1CNC(=O)c1cccc(Br)c1`, the activation factor was 1.12 and the activity change, negative = activation is -11.8% (inactive).

As to `CCCOc1ccc(C(=O)NCCO)cc1`, the activation factor is 1.01 and the activity change, negative = activation was -1.1% (inactive).

In the case of `O=C(NCc1cccs1)C(NS(=O)(=O)c1cccc2nsnc12)c1ccccc1` (centres undefined), the activation factor is 0.974 and the activity change, negative = activation was 2.65% (inactive).

As for `CCOC(=O)c1ccc(NC(=O)CSc2nnc(C3CCCCC3)n2C)cc1`, the activation factor worked out at 0.933 and the activity change, negative = activation is 6.7% (inactive).

For the compound `Cc1cnc(-c2nnc(N(C)C(=O)C3CCOC3)s2)cn1` (centres undefined), the activation factor stood at 0.996 and the activity change, negative = activation is 0.45% (inactive).

For `O=C(CN1CCOCC1)Nc1cccc(C(=O)Nc2cccc(C(F)(F)F)c2)c1`, the activation factor worked out at 1.03 and the activity change, negative = activation was -2.95% (inactive).

On to `Cc1cccc(N2O[C@H]3C=CC2CCCC3)n1`, for which the activation factor came out at 1.02 and the activity change, negative = activation was -2.2% (inactive).

Regarding `CCOc1ccc(C2N(c3cc(C)on3)C(=O)C3CCCN32)cc1OC` (centres undefined), the activation factor came out at 1.05 and the activity change, negative = activation is -5.3% (inactive).

Consider `COc1ccc(NC(=O)N2CCCC2C(=O)Nc2ccc(C)c(Cl)c2)cc1` (centres undefined), for which the activation factor came out at 1.12 and the activity change, negative = activation was -12.4% (inactive).

As for `COC(=O)c1ccccc1NC(=O)Nc1ccc2c(c1)OCO2`, the activation factor was 1.08 and the activity change, negative = activation is -8% (inactive).

As to `S=C(NCCC(c1ccccc1)c1ccccc1)Nc1ccc(Cl)cc1`, the activation factor stood at 2.1 and the activity change, negative = activation is -110% (active).

For the compound `COc1cc(CNc2ncnc3c2[nH]c2ccc(C)cc23)cc(OC)c1`, the activation factor is 2.97 and the activity change, negative = activation was -197% (active).
